Measured values taken from PubChem BioAssay AID720536 (National Center for Advancing Translational Sciences (NCATS), 2013).
In all, about 1,600 compounds went through this assay and about 650 (41%) were called active. Roughly 39% stayed inconclusive and do not appear here. The call rests on the fitted dose curve; in most records, active means well fitted inhibition curve with a large enough effect; inconclusive means small, poorly fitted or top-dose-only effect; inactive means no such curve, though single readings can be large or run the other way. The set was probably picked from earlier hits. The full list was thinned out, with actives kept by preference.

Assay: qHTS for Inhibitors of TGF-b: CCL64 Cells Orthogonal Assay for Cherry Picks; further: nearly all actives have a fitted effect of over 65% in size
Conditions: CCL64 CAGA-GFP reporter, TGF-b stimulated, GFP fluorescence, 18 h; series mostly up to 46.1 µM
From the text: TGF-b is a main component in the TGF-b signaling pathway which plays diverse roles in cellular and development pathways. TGF-b is the mediated by the transcription factors Smads. Although the Smad-dependent pathway is the primary canonical TGF-b signaling node, TGF-b1 can also activate alternative signaling pathways, including those involving MAPK (ERK, JNK and p38). This interaction may mediate or enhance Smad-dependent responses, or can exert Smad-independent effects. The complexity of this signaling cascade allows the TGF-b superfamily to perform unique, overlapping or redundant functions. We believe that targeting the TGF-beta pathway at the Smad-transcription factor level may eliminate the consequences of disrupting the entire pathway and offer specificity without affecting other signaling pathways. Smad3 is the primary transducer of TGF-b's signals and Smad3 regulates many functions attributed to TGF-b signaling. We hypothesize that Smad3 inhibitors will selectively eliminate Smad3-specific TGF-beta signals without undesired off-target effects. We aim to identify Smad3-small molecule antagonists using a quantitative high throughput screening (qHTS) approach. A high-throughput assay was developed to screen the NIH Molecular Libraries Small Molecule Repository (MLSMR). This is a cell based assay, where TGF-b is tagged with GFP. This orthogonal assay was run using CCL64 cells (as opposed to HepG2); activity was desired in this assay as this indicated the hits identified from the screen are not a cell-based artifact. MH087449NIH Chemical Genomics Center [NCGC] NIH Molecular Libraries Probe Centers Network [MLPCN] MLPCN Grant: MH087449 Assay Submitter (PI): Sushil Rane, National Institute of Diabetes and Kidney Diseases
Suspensions of trypsinized CCL64 CAGA-GFP cells were dispensed into white, tissue culture-treated, solid 1536-well plates at 5uL/well (1000 cells/well final concentration) in DMEM medium supplemented with 1% FBS. Plates were incubated at 37 degrees C for 2 hours, after which 23 nL of compounds or DMSO were delivered to each well using a pin tool. One uL of recombinant TGF-beta in DMEM (1% FBS) was then dispensed (500 pg/mL final concentration), and plates were incubated at 37 degrees C for 18 hours. The plates were measured on an Acumen eX3 Explorer plate reader for GFP fluorescence (ex488/em500-530). GFP values were calculated by determining the mean GFP fluorescence of individual cells, and compiling these values for each well to determine a total well GFP signal. The %Activity was determined from the corrected fluorescence values. A titration of the known TGF-B inhibitor SB431542 was included to monitor plate performance, while unstimulated […] (-TGF-B) control wells were used to normalize %Activity of identified inhibitors; unstimulated wells corresponded to 100%Activity (full inhibition), while stimulated cell controls (+DMSO) were used to normalize 0%Activity (no inhibition). Concentration-response curves were fitted to the signals arising from the resulting fluorescence. The concentration-effect curves were then classified based on curve quality (r2), response magnitude and degree of measured activity, and compounds were subsequently categorized based on their curve class.
Potency means the concentration at half of the fitted maximal effect.

Potency, active:
Cc1cccc2sc(N(CCCN(C)C)C(=O)CCS(=O)(=O)c3ccccc3)nc12 3.26 µM
O=C(/C(=C/c1cccc(Cl)c1)c1nc2ccccc2[nH]1)c1ccccc1 4.61 µM
COc1ccc(-c2onc(C)c2-c2ccc3c(c2)OCCO3)c(O)c1 14.6 µM
Cc1cccc(NC(=O)c2nc(S(=O)(=O)Cc3ccccc3)ncc2Cl)c1 2.59 µM
CC(=NNC(=S)N1CCCCCC1)c1ccccn1 4.11 µM
Cc1cccc(CS(=O)(=O)c2ncc(Cl)c(C(=O)Nc3ccc(F)cc3)n2)c1 4.61 µM
Cc1nc(/N=C(\N)NC(=O)NC2CCCCC2)nc2ccccc12 20.6 µM
COc1cc(NC(=O)c2[nH]cnc2C(N)=O)cc(C(=O)Nc2cccc(C(F)(F)F)c2)c1 9.2 µM
O=C(Nc1ccc(Br)cn1)c1ccc([N+](=O)[O-])o1 13 µM
CCOC(=O)C1=C(N)N(c2ccc(C)cc2)C2=C(C(=O)CCC2)C1c1cccs1 (centres undefined) 23.1 µM
O=C(NC1=CC(=O)c2ccccc2C1=O)c1ccccc1 3.66 µM
c1ccc2cc3c(NCCN4CCOCC4)ccnc3cc2c1 13 µM
COc1cccc2sc(N(CCCN(C)C)C(=O)CCS(=O)(=O)c3ccccc3)nc12 2.91 µM
CN(C)CCNC(=O)c1ccc(Cl)c2cc3ccccc3nc12 4.61 µM
Cc1cc(C)cc(N(CC(=O)N2CC=C(c3ccccc3)CC2)S(=O)(=O)c2c(C)noc2C)c1 10.3 µM
CC(=O)c1ccc(-c2cnc3c(NC=O)cc(-c4cccc(NS(C)(=O)=O)c4)cn23)cc1 5.17 µM
COc1cc(NC(=O)c2ccccc2NS(=O)(=O)c2ccc(Cl)s2)cc(OC)c1 4.61 µM
CCCOc1ccccc1C1CC(=O)Nc2cc3c(cc21)OCO3 (centres undefined) 13 µM
COc1cc(/C=C2\Oc3ccc(C#Cc4ccc(O)cc4)cc3C2=O)cc(OC)c1 5.17 µM
Clc1ccc(Nc2nc(-c3cccs3)cs2)nc1 29.1 µM
COc1ccc(-c2csc(NC3OC(=O)c4ccccc43)n2)cc1 (centres undefined) 11.6 µM
O=C(Nc1ccc(C2CC2(Cl)Cl)cc1)c1cccc([N+](=O)[O-])c1 (centres undefined) 14.6 µM
CCCOc1ccc(F)cc1-c1cc(C(=O)Nc2ccc(F)c(Cl)c2)[nH]n1 25.9 µM
COc1ccc(CNC(=O)C[C@H]2C[C@H](C(=O)N3CCOCC3)[C@@]3(CCC4CCCC4)c4[nH]c5ccc(Cl)cc5c4CCN3C2=O)cc1OC 5.17 µM
COc1cccc(CNc2nc(NCc3ccccc3OC)nc3ccsc23)c1 18.4 µM
Clc1ccc2c(c1)C1=C(C(c3ccncc3)O2)C(c2ccc(Br)cc2)n2ncnc2N1 (centres undefined) 10.3 µM
O=[N+]([O-])c1ccccc1S(=O)(=O)Nc1cccc2cccnc12 8.2 µM
OCCCNc1nccc(-c2cc(Nc3cccc(Cl)c3)ncn2)n1 1.3 µM

Potency, inactive:
Fc1cc(F)c2nc(Nc3nc4c(F)cccc4s3)sc2c1
CN(C)c1nc(N)nc(CSc2nnnn2-c2cccc3ccccc23)n1
Cc1ccc(S(=O)(=O)Nc2ccc3c(c2)C(=O)N([C@H](C)CO)C[C@@H](C)[C@@H](CN(C)C(=O)Nc2cccc4ccccc24)O3)cc1
COc1cc(NC(=O)COC(=O)c2ccc([N+](=O)[O-])s2)cc(OC)c1OC
O=C(CCC(=O)N1CCN(S(=O)(=O)c2ccc(Cl)cc2)CC1)NCc1cccc(C(F)(F)F)c1
Cc1ccc(CN2CC(N3CCC(Cc4ccccc4)CC3)CS2(=O)=O)cc1 (centres undefined)
COc1ccc2nc(N3CCN(C(=O)c4ccc([N+](=O)[O-])o4)CC3)sc2c1
Cn1c(=O)n(C)c2cc(S(=O)(=O)N3CCCc4ccccc43)ccc21
CC1CCc2c(nc3ncnn3c2Nc2ccc(OC(F)(F)F)cc2)C1 (centres undefined)
CCCc1cc(-c2n[nH]c(=S)n2CC)c2ccccc2n1
COc1c(C(C)C)oc2cc3oc(=O)ccc3cc12
OCC1OC(n2cnc3c(N4CCCC4)ncnc32)C(O)C1O (centres undefined)
COC(=O)COc1cccc2c(=O)n(CC(=O)NCc3ccccc3)ccc12
Cc1ccc(-c2nc3ccc(Br)cn3c2Cc2ccccc2C(F)(F)F)cc1
COc1ccc(CC(=O)Nc2ccccc2NC(=O)c2ccco2)cc1OC
Cc1ccc(C)c(S(=O)(=O)N2CCN(CC(=O)Nc3ccc([N+](=O)[O-])cc3)CC2)c1
